Most compounds without a hit are left out; they make up all but 19% or so of the library.
TGFb inhibitor – blocks TGF-b signaling; HepG2 CAGA-GFP TGF-b/SMAD3 reporter, GFP fluorescence, 18 h; TGF-beta stimulated, 500 pg/mL final; Potency, µM (series often up to 46.1 µM), hits mostly inhibitors; 410,000 tested, 1.2% active; AID 588855; note: nearly all actives have a fitted effect of over 65% in size
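HEPG2 CAGA-GFP reporter cells (1000/well, DMEM with 1% FBS) received compounds, then recombinant TGF-beta at 500 pg/mL final for 18 hours at 37 degrees C. Per-cell GFP summed per well was normalised to unstimulated and stimulated DMSO controls before curve fitting.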
HepG2 viability – HepG2 cytotoxicity, counter-screen for TGF-b inhibitors | HepG2 CAGA-GFP viability, ATP luminescence, 18 h | Potency, µM (doses to about 46.1 µM), most hits filed as cytotoxic | 410,000 tested, 0.76% active | AID 588856
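CellTiter-Glo luminescence gave cytotoxicity after 18 hours at 37 degrees C. The cells were HepG2 CAGA-GFP in 1% FBS DMEM, stimulated with 500 pg/mL TGF-beta after compound addition. %Activity was normalised to no-cell wells (complete cell-killing) and DMSO (no toxicity), and curves were fitted and classified.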
TDP1 block – blocks human tyrosyl-DNA phosphodiesterase 1. Q9NUW8. recombinant TDP1, AlphaScreen DNA substrate cleavage. Potency, µM (series often up to 130 µM), usual class: inhibitors. 350,000 tested, 0.28% active. AID 485290; note: nearly all actives have a fitted effect of over 40% in size
Target sequence (Q9NUW8 whole entry, looked up): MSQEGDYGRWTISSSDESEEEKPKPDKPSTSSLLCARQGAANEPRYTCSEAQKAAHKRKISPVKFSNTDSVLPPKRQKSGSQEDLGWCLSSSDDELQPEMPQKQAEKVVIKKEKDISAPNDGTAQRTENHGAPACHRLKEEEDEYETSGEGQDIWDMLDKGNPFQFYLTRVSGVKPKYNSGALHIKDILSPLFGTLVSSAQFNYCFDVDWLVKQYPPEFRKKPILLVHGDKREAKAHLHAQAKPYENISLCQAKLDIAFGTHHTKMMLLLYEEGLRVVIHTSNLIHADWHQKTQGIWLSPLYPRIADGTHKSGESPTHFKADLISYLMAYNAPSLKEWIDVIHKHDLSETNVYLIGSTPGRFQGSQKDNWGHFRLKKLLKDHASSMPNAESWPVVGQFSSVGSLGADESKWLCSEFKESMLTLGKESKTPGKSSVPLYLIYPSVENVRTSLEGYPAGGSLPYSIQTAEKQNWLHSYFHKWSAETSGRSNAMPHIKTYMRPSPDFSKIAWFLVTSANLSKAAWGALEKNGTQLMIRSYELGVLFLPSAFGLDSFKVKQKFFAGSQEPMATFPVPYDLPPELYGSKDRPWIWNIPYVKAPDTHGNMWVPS
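Signal: AlphaScreen proximity between streptavidin donor and anti-FITC acceptor beads on intact substrate. Reaction: Tdp1 1 nM, substrate 15 nM final, 5 min RT after 15 min compound preincubation.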
DT40 TDP1 CPT – DT40-hTDP1 cell growth loss with CPT | chicken DT40 Tdp1-/-;hTDP1 cells + 20 nM CPT, ATP luminescence, 48 h | Potency, µM (highest dose often 46.2 µM), most hits filed as inhibitors | AID 686979 | 420,000 tested, 12% active; note: nearly all actives have a fitted effect of over 55% in size
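Chicken DT40 Tdp1-/- cells stably complemented with human TDP1 were seeded at 400 cells/well in medium containing 20 nM camptothecin, exposed to pin-transferred compounds, and grown at 37 °C for at least 48 hr. Viability was read as ATP luminescence.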
DT40 TDP1 no CPT – qHTS for Inhibitors of human tyrosyl-DNA phosphodiesterase 1 (TDP1): qHTS in cells in absence of CPT; DT40 Tdp1-/- hTDP1 cells, no CPT, ATP luminescence, 48 h; AID 686978, 2013; 420,000 tested, 15% active; Potency, µM (doses to about 46.2 µM), most hits filed as inhibitors; note: nearly all actives have a fitted effect of over 55% in size
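Chicken DT40 Tdp1-/- cells stably complemented with human TDP1 were seeded at 400 cells/well with DMSO in place of 20 nM camptothecin. After compound pinning, cells grew at least 48 hr at 37 °C; viability read by CellTiter-Glo luminescence.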
IL1B secr inh – blocks inflammasome-driven IL-1 beta release | THP-1 LPS/ATP IL-1B secretion, AlphaLISA, 16 h; active compounds read low | activity change, % at 57.5 µM | 360,000 tested, 4.7% active | AID 743279; in the data active = activity change below about -50%; inconclusive = mostly about -30% to -49%
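THP-1 cells pretreated 1 hr with compounds (up to 57.5 uM final), then stimulated with LPS (250 ng/mL final) plus ATP (1.25 mM final); secreted IL-1B measured by AlphaLISA after 16 hr, decreased signal indicating inhibition.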
A number is an active result; 0 = inactive; ? = inconclusive; - = no result shown; [ ] = another dose, or the depositor's remark. Unless noted, calls come from the whole dose curve; as a rule, active = well fitted curve in the direction sought with a large enough effect; inconclusive = small, poorly fitted or top-dose-only effect, or another doubt; inactive = no such curve, though single readings can be large; an effect the other way counts as inactive or inconclusive.

SMILES	TGFb inhibitor	HepG2 viability	TDP1 block	DT40 TDP1 CPT	DT40 TDP1 no CPT	IL1B secr inh
CC[C@]12c3[nH]c4ccc(Cl)cc4c3CCN1C(=O)[C@@H](CC(=O)NCc1ccco1)C[C@@H]2C(=O)N1CCN(C(=O)C2CC2)CC1	?	0	0	?	?	0
Cc1c(C(=O)N2CCN(c3ccc([N+](=O)[O-])cc3)CC2)oc2ccccc12	0	0	0	?	16µM	0
CCC1Sc2ccc(S(=O)(=O)N3CCN(c4ccccc4)CC3)cc2NC1=O (stereo not drawn)	0	0	0	15µM	?	0
CCOC(=O)Cn1cnc2onc(-c3ccc(F)cc3)c2c1=O	0	0	0	0	0	-
COc1cccc(CSc2nc3cc4c(cc3cc2C)OCCO4)c1	0	0	0	?	29µM	0
CCc1ccc(S(=O)(=O)c2nnn3c2nc(N2CCOCC2)c2ccccc23)cc1	0	0	0	?	0	?
Cc1ccc(C)c(N2CCN(C(=O)Nc3ccc4c(c3)N(C)C(=O)CS4)CC2)c1	?	0	0	21µM	16µM	0
NC(=O)c1nsc(C(=O)N(c2ccc(Cl)cc2)C(C(=O)NCC2CCCO2)c2cccs2)c1N (stereo not drawn)	0	0	0	?	?	-83
COc1ccc(-c2ccc(OC)c(C3C4C=CCC(C)C4C(=O)N3Cc3ccccc3)c2)cc1OC (stereo not drawn)	0	0	0	-	-	-
Cc1ccc(CCNC(=O)c2cc3sccc3n2Cc2ccc(Cl)cc2)cc1	0	0	0	0	0	-
COc1ccc(CCNC(=O)c2ccc3c(c2)N(Cc2cc(C)ccc2C)C(=O)c2ccccc2S3=O)cc1OC (stereo not drawn)	0	0	0	9.2µM	5.8µM	-
O=C(CCCOc1ccc(Cl)cc1Cl)NNC(=O)c1ccc(NC(=O)c2ccccc2)cc1	0	0	-	0	0	0
CC(CS(=O)(=O)c1ccc2c(c1)NC(=O)CS2)C(=O)N1CCN(c2cccc(Cl)c2)CC1 (stereo not drawn)	0	0	0	18.4µM	?	0
Cc1cc(C(=O)c2ccc(C(C)(C)C)cc2)c(NC(=O)CCl)s1	16µM	0	0	5.8µM	4.6µM	-51
COc1ccc(S(=O)(=O)Nc2cccc3ccc(O)cc23)cc1	?	0	-	6.51µM	7.31µM	0
Cc1cccc(Cn2c(SCc3ccc(C(=O)N4CCCCCC4)cc3)nc3ccncc32)c1	13µM	0	0	0	?	-
CCN1CCCc2cc(CN(CCN3CCOCC3)C(=S)Nc3ccc(C)cc3)ccc21	0	0	0	29µM	18µM	0
O=C(Cc1ccc(Cl)cc1)NCC(c1cccs1)S(=O)(=O)c1ccc(F)cc1 (stereo not drawn)	?	0	?	?	?	-
CCOC(=O)NC(C(Cl)(Cl)Cl)S(=O)(=O)c1ccccc1 (stereo not drawn)	0	0	0	?	?	-87
COc1cccc(NS(=O)(=O)c2ccc3c(c2)N(C)C(=O)CC(=O)N3C)c1	0	0	0	0	0	-
COc1ccc(-c2[nH]c(-c3ccc(C)cc3)nc2SCC(=O)NCC2CCCO2)cc1 (stereo not drawn)	0	0	0	?	?	-
Cc1nn(-c2cc(C)c3ccccc3n2)c2c1C1C(C2)C1(C)C (stereo not drawn)	0	0	0	18µM	?	0
Cn1c(=O)c(=O)n(C)c2cc(N3CCOCC3)c(NS(=O)(=O)c3ccc(F)c(Cl)c3)cc21	0	0	0	?	?	0
Cn1c(=O)c(/C=C/c2ccc(F)cc2)nc2ccccc21	?	0	-	?	23.1µM	0
Cn1c(=O)c2cc(NC(=O)NCc3ccc(F)cc3)ccc2n1Cc1cccc(C(F)(F)F)c1	0	0	-	21µM	15µM	0
SMILES	TGFb inhibitor	HepG2 viability	TDP1 block	DT40 TDP1 CPT	DT40 TDP1 no CPT	IL1B secr inh
COc1ccc(Cl)cc1NC(=O)CCCn1c(=O)c2cccn2c2cccnc21	?	0	0	?	?	0
CCN1CCN(c2cc(C)c3cc(NC(=S)N(C)Cc4ccccc4)ccc3n2)CC1	0	0	-	?	?	0
COc1cc(/C=C/c2nc(-c3ccccc3O)n[nH]2)cc(OC)c1OC	?	11.2µM	0	20.6µM	14.6µM	-120.6
CCN(C1CCCCC1)S(=O)(=O)c1ccc(OC)c(C)c1	0	0	-	15µM	16µM	0
CCCCCn1c(=O)[nH]c2cc(C(=O)N3CCN(c4ccc(F)cc4)CC3)ccc2c1=O	0	0	-	?	8.2µM	0
COc1ccc(C2=Nc3ccccc3NC(c3cccs3)=N2)cc1	0	0	0	?	?	-
O=C(CCN1CCN(C/C=C/c2ccccc2)CC1)Nc1ccccc1	0	0	0	0	?	0
Cc1c(NC(=O)c2nc3ccccc3nc2N2CCCCC2)cccc1[N+](=O)[O-]	0	0	0	?	?	-
CN(C)C(CNC(=O)c1ccc2ccccc2n1)c1ccccc1 (stereo not drawn)	0	0	0	?	18µM	0
C=CCC1(c2ccccc2)Oc2ccc(C)cc2-c2nc3cc(Cl)c(Cl)cc3nc21 (stereo not drawn)	-	-	0[21 µM]	-	-	-
CC1(C)CC(=O)C(C(=O)/C=C/c2ccco2)C(=O)C1	0	0	0	14.6µM	20.6µM	0
COc1ccc(CNC(=O)C2CCN(C(=O)[C@@H]3Cc4ccccc4CN3)CC2)cc1	0	0	0	16µM	?	0
O=C(CSc1cccc[n+]1[O-])c1cc(Cl)ccc1Cl	0	0	0	0.01µM	0.29µM	0
Cn1c(=O)c2sccc2n2c(CCCC(=O)Nc3ccc(Oc4ccccc4)cc3)nnc12	13µM	0	0	?	16µM	-
CN(Cc1ccccc1F)C(=O)c1cccc(NC(=O)CC2SC(N3CCCCC3)=NC2=O)c1 (stereo not drawn)	0	0	-	18.4µM	23.1µM	0
CC1(C)Cc2c(c(N3CCOCC3)nc3snc(NC(=O)c4ccccc4)c23)CO1	0	0	0	0	0	0
COc1ccc2c(c1)C(c1ccccc1)NC(=O)C2 (stereo not drawn)	0	11µM	0	0	0	0
CCc1cccc(NS(=O)(=O)c2ccc3c(c2)NC(=O)C(C)S3)c1 (stereo not drawn)	?	0	0	21µM	?	0
Cc1[nH]c2ccccc2c1C1(O)C(=O)N(Cc2ccc(Cl)cc2)c2ccccc21 (stereo not drawn)	-	0	0	5.8µM	5.17µM	-
COC(C/C=C\[C@H](O)COCc1ccccc1)OC	0	0	-	0	0	0
CCOC(=O)c1c(NC(=O)CSc2cn(CCNC(=O)c3ccc(OC)cc3)c3ccccc23)sc2c1CCCC2	?	0	0	?	?	-
